Experimental data as given in ChEMBL document CHEMBL2218924, “A broad activity screen in support of a chemogenomic map for kinase signalling research and drug discovery” (Biochem J, 2013).

What was measured:
[1] = molecular target: Tyrosine-protein kinase SYK (Homo sapiens) (UniProt P43405); conditions: at 10 µM
[2] = molecular target: T1, Mitogen-activated protein kinase kinase kinase 7 (Homo sapiens) (UniProt O43318); conditions: at 1 µM
T1 sequence (whole entry): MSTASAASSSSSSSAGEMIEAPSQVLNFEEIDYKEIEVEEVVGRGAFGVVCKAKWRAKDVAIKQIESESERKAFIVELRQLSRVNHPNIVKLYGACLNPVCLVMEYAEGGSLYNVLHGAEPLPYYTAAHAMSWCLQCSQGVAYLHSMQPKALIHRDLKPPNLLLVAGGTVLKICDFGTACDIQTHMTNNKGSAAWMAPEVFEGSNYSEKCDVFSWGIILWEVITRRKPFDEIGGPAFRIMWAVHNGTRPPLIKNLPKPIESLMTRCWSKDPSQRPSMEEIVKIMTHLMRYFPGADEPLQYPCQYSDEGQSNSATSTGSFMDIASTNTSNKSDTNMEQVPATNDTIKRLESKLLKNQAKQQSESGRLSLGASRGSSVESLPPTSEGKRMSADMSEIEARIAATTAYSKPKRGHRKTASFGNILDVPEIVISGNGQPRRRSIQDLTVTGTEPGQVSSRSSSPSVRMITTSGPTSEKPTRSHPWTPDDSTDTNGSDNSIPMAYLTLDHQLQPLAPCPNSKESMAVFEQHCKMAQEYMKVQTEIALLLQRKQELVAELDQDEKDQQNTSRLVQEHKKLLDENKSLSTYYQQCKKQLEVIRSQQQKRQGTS

[3] = molecular target: T1, Mitogen-activated protein kinase kinase kinase 7 (Homo sapiens); conditions: at 10 µM
[4] = molecular target: T2, Serine/threonine-protein kinase TAO1 (Homo sapiens) (UniProt Q7L7X3); conditions: at 1 µM
T2 sequence (whole entry): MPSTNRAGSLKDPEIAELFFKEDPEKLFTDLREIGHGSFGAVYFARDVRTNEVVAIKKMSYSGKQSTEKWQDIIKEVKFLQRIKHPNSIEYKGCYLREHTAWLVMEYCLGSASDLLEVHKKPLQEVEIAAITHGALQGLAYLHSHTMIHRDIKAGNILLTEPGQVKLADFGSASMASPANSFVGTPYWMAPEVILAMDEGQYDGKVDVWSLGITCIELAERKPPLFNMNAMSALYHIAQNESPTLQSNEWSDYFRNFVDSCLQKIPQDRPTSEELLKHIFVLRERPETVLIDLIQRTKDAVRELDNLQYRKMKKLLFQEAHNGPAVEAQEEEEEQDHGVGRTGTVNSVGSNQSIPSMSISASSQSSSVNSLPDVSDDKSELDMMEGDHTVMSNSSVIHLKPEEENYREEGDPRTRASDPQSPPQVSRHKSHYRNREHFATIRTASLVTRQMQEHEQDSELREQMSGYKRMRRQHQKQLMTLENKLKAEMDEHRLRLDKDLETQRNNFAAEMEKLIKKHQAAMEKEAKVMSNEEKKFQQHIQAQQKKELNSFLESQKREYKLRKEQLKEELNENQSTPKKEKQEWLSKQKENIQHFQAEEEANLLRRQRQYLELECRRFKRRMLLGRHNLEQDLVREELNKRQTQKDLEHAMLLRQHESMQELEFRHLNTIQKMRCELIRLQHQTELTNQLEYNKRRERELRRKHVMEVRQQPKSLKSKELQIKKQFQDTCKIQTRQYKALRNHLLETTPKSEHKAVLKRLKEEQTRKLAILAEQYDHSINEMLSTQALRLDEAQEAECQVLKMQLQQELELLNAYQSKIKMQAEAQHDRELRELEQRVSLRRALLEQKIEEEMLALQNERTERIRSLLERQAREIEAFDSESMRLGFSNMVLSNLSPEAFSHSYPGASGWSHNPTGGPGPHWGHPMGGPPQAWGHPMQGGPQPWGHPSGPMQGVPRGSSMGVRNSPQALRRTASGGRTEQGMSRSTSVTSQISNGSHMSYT

[5] = molecular target: T2, Serine/threonine-protein kinase TAO1 (Homo sapiens); conditions: at 10 µM
[6] = molecular target: T3, Serine/threonine-protein kinase TAO3 (Homo sapiens) (UniProt Q9H2K8); conditions: at 1 µM
T3 sequence (whole entry): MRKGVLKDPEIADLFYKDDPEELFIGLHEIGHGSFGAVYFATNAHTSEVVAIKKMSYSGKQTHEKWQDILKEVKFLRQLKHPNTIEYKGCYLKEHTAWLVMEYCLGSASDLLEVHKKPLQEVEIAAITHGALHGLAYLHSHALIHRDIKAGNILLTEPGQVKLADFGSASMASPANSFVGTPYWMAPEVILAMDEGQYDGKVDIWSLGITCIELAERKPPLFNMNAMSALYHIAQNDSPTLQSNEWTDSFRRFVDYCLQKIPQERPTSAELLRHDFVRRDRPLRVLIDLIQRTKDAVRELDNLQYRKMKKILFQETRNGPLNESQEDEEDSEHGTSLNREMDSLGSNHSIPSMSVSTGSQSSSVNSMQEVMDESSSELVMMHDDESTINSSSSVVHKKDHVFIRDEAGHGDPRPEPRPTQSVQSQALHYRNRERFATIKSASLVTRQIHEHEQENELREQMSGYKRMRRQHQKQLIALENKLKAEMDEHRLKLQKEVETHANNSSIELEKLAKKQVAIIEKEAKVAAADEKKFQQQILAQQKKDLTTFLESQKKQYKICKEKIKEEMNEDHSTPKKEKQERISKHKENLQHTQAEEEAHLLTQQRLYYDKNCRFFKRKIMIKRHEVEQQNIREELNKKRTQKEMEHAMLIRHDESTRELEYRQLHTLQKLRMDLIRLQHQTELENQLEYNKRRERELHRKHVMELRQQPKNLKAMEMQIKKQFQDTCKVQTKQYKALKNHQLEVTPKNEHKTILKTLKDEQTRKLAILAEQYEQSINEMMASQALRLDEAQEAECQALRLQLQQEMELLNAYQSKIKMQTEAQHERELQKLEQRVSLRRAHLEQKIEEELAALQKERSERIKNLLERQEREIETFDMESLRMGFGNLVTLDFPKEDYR

[7] = molecular target: T3, Serine/threonine-protein kinase TAO3 (Homo sapiens); conditions: at 10 µM
[8] = molecular target: T4, Serine/threonine-protein kinase TBK1 (Homo sapiens) (UniProt Q9UHD2); conditions: at 1 µM
T4 sequence (whole entry): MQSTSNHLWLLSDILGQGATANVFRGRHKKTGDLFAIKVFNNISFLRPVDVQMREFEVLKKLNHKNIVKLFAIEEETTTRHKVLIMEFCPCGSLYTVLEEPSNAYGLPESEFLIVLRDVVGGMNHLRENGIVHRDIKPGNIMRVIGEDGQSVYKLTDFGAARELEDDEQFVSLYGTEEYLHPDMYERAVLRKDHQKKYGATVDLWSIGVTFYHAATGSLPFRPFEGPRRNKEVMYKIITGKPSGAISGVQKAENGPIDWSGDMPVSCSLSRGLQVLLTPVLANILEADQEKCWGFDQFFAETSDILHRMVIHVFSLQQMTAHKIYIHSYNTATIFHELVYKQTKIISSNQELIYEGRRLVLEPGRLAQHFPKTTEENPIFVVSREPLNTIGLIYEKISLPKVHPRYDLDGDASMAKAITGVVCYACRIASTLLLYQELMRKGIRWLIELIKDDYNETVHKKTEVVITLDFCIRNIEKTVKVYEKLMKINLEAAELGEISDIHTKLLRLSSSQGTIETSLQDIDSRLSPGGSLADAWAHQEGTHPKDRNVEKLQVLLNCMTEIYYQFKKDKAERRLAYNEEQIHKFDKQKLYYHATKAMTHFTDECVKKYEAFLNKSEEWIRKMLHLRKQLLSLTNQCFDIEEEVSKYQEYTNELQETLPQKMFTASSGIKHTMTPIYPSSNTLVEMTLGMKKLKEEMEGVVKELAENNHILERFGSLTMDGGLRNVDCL

[9] = molecular target: T4, Serine/threonine-protein kinase TBK1 (Homo sapiens); conditions: at 10 µM
[10] = molecular target: T5, Inhibitor of nuclear factor kappa-B kinase subunit alpha (Homo sapiens) (UniProt O15111); conditions: at 1 µM
T5 sequence (whole entry): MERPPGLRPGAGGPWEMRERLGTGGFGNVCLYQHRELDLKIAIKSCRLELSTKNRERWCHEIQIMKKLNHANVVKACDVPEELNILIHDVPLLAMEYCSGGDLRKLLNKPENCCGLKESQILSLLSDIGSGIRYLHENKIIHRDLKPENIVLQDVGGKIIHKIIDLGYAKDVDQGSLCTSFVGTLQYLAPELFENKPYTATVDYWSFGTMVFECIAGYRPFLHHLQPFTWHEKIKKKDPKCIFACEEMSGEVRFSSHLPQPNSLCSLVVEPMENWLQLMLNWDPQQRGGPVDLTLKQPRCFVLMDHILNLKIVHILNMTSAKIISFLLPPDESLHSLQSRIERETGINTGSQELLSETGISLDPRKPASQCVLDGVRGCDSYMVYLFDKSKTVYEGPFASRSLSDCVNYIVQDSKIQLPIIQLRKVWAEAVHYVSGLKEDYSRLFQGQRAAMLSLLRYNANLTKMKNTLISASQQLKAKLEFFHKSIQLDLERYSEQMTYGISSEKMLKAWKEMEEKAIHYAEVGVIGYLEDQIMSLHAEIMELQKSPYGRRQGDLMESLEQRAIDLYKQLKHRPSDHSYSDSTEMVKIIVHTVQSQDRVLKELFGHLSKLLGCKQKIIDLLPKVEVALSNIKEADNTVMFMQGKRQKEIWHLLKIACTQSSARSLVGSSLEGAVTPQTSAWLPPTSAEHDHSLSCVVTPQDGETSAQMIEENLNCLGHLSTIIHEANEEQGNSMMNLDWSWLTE

[11] = molecular target: T5, Inhibitor of nuclear factor kappa-B kinase subunit alpha (Homo sapiens); conditions: at 10 µM
[12] = molecular target: Insulin receptor (Homo sapiens) (UniProt P06213); conditions: at 1 µM
Insulin receptor (Homo sapiens), sequence (P06213 28-758 limits assumed): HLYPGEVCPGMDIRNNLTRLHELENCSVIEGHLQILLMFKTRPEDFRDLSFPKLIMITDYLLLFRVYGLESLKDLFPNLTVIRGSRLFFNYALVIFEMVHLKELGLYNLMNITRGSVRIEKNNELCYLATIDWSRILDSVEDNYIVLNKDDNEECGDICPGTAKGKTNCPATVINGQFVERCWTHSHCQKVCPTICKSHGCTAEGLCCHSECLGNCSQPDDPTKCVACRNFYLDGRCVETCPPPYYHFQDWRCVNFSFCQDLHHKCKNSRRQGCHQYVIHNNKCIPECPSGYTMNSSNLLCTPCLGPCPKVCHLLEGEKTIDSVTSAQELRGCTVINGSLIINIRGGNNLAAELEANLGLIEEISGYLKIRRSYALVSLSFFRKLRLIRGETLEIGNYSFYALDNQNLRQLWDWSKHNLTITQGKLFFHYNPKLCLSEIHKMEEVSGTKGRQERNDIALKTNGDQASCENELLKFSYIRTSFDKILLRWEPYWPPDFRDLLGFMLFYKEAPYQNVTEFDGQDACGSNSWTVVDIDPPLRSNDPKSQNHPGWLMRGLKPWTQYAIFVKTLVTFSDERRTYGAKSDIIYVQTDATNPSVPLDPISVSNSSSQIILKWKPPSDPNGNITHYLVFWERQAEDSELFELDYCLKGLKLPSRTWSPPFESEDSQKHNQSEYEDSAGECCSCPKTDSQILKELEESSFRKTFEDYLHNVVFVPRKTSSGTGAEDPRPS
Insulin receptor (Homo sapiens), sequence (P06213 763-1382 limits assumed): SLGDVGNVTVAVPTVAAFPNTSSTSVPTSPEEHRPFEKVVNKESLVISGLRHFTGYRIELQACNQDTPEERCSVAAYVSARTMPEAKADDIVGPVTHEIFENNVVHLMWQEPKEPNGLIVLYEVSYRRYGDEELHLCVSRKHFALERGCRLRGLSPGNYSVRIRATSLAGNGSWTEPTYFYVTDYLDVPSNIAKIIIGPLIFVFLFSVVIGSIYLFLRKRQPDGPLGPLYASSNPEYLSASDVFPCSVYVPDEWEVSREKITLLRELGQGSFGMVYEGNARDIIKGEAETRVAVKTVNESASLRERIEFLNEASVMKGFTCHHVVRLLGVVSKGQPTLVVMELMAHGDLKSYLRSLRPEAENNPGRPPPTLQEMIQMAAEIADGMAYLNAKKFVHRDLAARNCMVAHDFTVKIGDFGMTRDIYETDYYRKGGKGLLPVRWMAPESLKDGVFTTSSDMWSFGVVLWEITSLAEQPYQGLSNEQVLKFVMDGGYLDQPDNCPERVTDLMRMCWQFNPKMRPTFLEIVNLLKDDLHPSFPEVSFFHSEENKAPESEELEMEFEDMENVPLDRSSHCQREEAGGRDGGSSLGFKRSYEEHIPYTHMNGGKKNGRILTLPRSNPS

[13] = molecular target: T6, Serine/threonine-protein kinase TAO2 (Homo sapiens) (UniProt Q9UL54); conditions: at 1 µM
T6 sequence (whole entry): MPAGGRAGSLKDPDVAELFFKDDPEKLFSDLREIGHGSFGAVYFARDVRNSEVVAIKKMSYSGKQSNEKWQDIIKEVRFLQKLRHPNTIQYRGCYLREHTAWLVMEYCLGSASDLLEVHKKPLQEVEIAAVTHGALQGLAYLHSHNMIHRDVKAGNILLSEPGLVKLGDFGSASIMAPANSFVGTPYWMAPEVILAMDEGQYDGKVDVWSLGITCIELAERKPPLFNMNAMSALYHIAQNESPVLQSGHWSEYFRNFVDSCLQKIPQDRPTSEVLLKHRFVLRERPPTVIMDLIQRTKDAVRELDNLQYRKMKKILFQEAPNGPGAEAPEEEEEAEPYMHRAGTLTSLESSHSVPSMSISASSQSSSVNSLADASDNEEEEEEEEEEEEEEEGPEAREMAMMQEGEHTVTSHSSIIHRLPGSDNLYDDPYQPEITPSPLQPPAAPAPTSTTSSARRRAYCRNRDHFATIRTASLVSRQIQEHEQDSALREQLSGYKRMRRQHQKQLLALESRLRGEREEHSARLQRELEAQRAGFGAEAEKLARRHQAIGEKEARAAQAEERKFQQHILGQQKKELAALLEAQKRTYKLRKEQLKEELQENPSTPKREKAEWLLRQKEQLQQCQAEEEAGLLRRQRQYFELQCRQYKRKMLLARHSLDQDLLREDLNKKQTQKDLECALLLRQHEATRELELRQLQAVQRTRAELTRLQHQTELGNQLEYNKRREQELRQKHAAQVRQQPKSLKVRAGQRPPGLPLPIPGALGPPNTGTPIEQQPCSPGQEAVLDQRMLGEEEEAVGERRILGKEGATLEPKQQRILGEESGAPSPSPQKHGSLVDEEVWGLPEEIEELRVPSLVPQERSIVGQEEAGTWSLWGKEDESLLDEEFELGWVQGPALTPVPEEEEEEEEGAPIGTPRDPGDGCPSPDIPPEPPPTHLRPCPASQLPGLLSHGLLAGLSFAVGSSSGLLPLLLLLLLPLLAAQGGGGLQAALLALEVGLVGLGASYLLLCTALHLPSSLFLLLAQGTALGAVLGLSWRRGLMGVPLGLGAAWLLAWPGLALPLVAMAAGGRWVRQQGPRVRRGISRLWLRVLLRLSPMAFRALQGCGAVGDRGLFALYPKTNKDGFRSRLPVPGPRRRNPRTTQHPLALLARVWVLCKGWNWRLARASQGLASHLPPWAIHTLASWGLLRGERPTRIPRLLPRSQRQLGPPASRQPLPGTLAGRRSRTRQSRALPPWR

[14] = molecular target: T6, Serine/threonine-protein kinase TAO2 (Homo sapiens); conditions: at 10 µM
[15] = molecular target: T7, TGF-beta receptor type-1 (Homo sapiens) (UniProt P36897); conditions: at 1 µM
T7 sequence (whole entry): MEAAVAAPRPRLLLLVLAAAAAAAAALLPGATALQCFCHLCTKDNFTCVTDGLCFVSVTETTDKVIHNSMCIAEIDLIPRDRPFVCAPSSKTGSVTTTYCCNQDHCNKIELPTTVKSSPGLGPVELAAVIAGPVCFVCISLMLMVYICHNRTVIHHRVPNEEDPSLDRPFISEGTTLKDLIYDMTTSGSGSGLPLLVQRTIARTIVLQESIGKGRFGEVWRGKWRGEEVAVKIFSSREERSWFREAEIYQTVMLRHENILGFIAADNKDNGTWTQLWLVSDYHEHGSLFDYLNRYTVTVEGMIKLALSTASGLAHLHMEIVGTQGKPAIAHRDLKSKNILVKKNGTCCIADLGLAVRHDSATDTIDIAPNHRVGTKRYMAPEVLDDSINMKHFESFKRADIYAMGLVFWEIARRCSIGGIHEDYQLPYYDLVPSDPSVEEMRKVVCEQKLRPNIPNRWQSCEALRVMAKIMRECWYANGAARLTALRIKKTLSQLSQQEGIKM

[16] = molecular target: T7, TGF-beta receptor type-1 (Homo sapiens); conditions: at 10 µM
[17] = molecular target: Insulin-like growth factor 1 receptor (Homo sapiens) (UniProt P08069); conditions: at 1 µM
Insulin-like growth factor 1 receptor (Homo sapiens), sequence (P08069 31-736 limits assumed): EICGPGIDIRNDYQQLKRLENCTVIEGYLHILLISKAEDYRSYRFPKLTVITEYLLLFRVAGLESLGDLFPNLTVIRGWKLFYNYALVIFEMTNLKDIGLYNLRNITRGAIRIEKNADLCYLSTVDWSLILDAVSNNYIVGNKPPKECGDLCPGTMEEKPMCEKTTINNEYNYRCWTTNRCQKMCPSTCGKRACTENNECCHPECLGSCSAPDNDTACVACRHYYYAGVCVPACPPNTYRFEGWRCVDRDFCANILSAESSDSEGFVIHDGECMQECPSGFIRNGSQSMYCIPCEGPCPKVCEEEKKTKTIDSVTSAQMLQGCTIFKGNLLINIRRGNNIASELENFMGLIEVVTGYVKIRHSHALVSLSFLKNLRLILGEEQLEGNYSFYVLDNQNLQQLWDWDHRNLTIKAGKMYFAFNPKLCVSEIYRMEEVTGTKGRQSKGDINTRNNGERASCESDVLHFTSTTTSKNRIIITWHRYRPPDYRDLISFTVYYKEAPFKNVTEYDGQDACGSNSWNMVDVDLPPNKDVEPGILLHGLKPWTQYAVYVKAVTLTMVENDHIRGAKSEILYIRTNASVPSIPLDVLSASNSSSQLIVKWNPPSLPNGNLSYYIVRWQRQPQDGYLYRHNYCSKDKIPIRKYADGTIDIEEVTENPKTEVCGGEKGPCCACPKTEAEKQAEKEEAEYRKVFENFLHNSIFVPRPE
Insulin-like growth factor 1 receptor (Homo sapiens), sequence (P08069 741-1367 limits assumed): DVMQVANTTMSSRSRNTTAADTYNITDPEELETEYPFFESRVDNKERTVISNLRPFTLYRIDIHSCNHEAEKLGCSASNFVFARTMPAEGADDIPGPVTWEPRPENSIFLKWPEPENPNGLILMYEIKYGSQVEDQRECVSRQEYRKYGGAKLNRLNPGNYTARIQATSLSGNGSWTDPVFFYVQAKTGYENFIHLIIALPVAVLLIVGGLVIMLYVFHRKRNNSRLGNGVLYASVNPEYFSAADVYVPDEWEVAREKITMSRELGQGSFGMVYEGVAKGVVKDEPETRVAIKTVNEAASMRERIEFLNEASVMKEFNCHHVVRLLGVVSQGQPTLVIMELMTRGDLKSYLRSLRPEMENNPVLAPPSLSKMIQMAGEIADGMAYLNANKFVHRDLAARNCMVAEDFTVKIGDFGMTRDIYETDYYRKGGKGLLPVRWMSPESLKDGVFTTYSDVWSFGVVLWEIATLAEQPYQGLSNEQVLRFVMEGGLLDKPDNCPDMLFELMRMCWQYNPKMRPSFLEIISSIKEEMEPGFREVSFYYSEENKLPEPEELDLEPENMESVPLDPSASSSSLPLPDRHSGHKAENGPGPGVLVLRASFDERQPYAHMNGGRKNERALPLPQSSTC

[18] = molecular target: Insulin-like growth factor 1 receptor (Homo sapiens) (UniProt P08069); conditions: at 10 µM

Row | SMILES | residual activity [1] [%] | residual activity [2] [%] | residual activity [3] [%] | residual activity [4] [%] | residual activity [5] [%] | residual activity [6] [%] | residual activity [7] [%] | residual activity [8] [%] | residual activity [9] [%] | residual activity [10] [%] | residual activity [11] [%] | residual activity [12] [%] | residual activity [13] [%] | residual activity [14] [%] | residual activity [15] [%] | residual activity [16] [%] | residual activity [17] [%] | residual activity [18] [%]
1 | NCCNc1ncc(C(N)=O)c(Nc2cccc(C(F)(F)F)c2)n1 | 0 | 78 | 25 | 78 | 28 | 73 | 32 | 79 | 54 | 104 | 66 | 115 |  |  |  |  |  | 
2 | CCCCc1c(-c2ccc(O)cc2)[nH]c2nccnc12 | 66 | 90 | 89 | 36 | 7 | 62 | 68 | 70 | 35 | 90 | 81 |  | 35 | 30 | 91 | 46 | 65 | 66
